Common to all, as to assay: DAPPL (digital affinity profiling via proximity ligation, sequencing); 10 mM Tris-HCl pH 7.5, 50 mM NaCl, 1 mM DTT, 4% glycerol, room temperature, 30 min; GST-TFs on glutathione beads, 16-mer random dsDNA library, 0.1% formaldehyde crosslink after washing; high values mean tight binding
In one experiment the target is T1, FEV (Homo sapiens, UniProt Q99581 1-238).
T1 sequence: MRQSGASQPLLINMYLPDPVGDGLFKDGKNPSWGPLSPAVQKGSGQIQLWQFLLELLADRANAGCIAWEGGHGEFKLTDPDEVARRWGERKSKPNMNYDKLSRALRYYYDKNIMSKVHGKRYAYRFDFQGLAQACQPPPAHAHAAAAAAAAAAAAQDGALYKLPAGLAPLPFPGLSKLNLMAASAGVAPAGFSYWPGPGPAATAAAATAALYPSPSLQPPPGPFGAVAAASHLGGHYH
The settings on record: protein: recombinant; tags: N-terminal GST; dsDNA, one strand shown. The essentials:
(§1)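 Binding signal is each hexamer's read frequency for a factor divided by its frequency in the tag-only sample. The factors were GST-fused human transcription factors from yeast, captured on glutathione beads, DNA-barcoded and pooled with that sample. Pools were incubated with 200 nmole of a random double-stranded 16-mer DNA library in Tris/NaCl/DTT/glycerol buffer at room temperature for 30 min, then washed, crosslinked with 0.1% formaldehyde, proximity-ligated with BsaI/T4 ligase (1 h, 37 °C), PCR-amplified and sequenced on an Illumina NextSeq500.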

A further experiment deals with ETV5 (Homo sapiens, UniProt P41161 1-510). As to conditions: protein: recombinant; tags: N-terminal GST; dsDNA, one strand shown. In outline: as §1
ETV5, sequence (P41161 whole entry): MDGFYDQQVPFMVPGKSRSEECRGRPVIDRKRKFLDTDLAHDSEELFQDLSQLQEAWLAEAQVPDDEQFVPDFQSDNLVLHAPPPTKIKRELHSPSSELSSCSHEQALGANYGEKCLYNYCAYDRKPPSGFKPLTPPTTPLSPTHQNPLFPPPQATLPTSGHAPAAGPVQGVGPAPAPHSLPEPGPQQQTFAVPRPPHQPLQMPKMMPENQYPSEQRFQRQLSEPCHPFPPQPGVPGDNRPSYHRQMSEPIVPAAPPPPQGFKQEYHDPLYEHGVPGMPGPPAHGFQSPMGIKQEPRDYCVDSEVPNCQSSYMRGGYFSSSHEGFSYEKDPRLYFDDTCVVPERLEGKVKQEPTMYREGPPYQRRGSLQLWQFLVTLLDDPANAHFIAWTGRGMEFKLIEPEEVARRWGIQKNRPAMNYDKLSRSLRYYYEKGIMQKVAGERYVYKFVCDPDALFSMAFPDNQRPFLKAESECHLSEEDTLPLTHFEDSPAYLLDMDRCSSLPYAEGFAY
A further experiment deals with HSF1 (Homo sapiens, UniProt Q00613 1-529). The settings on record: protein: recombinant; tags: N-terminal GST; chain copies: 3; dsDNA, one strand shown. In outline: as §1
HSF1, sequence (Q00613 whole entry): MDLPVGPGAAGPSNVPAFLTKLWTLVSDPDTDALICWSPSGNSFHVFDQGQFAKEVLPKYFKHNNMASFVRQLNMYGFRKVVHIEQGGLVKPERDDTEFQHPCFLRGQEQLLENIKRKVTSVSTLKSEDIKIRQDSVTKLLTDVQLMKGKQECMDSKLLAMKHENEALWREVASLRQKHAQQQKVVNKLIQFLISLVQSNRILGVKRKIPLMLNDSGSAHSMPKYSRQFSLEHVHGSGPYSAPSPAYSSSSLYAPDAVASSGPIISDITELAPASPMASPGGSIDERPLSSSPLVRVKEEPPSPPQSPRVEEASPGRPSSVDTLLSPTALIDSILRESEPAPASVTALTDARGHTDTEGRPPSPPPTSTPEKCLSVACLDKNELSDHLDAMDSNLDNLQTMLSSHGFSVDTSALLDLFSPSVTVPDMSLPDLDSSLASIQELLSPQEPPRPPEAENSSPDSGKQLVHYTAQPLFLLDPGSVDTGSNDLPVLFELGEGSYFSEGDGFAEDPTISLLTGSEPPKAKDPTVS
The next experiment deals with T2, SPIC (Homo sapiens, UniProt Q8N5J4 1-248).
T2 sequence: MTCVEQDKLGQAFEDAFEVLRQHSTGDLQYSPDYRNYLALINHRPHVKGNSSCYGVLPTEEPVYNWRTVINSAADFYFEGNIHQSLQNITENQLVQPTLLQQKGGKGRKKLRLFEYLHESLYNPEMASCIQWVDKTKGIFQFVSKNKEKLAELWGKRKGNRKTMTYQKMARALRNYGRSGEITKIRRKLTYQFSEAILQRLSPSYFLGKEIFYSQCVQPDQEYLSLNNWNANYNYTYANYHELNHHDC
The settings on record: protein: recombinant; tags: N-terminal GST; dsDNA, one strand shown. In outline:
as §1

For a further experiment, the target named is ELF4 (Homo sapiens, UniProt Q99607 1-663). As to conditions: protein: recombinant; tags: N-terminal GST; dsDNA, one strand shown. The essentials:
as §1

For another experiment, the target named is T3, ELK4 (Homo sapiens, UniProt P28324-2 1-405).
T3 sequence: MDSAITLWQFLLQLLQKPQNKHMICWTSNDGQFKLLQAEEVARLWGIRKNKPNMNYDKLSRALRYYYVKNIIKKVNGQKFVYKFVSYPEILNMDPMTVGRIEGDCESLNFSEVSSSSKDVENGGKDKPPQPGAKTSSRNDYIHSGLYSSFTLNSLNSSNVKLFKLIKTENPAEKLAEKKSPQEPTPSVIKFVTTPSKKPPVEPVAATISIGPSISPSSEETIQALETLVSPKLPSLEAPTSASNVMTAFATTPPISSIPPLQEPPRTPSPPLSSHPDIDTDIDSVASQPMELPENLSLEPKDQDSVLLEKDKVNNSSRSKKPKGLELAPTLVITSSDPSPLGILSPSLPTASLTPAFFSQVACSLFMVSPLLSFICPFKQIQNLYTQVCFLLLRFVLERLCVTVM
As to conditions: protein: recombinant; tags: N-terminal GST; dsDNA, one strand shown. The essentials:
as §1

The target of a further experiment is T4, ETV2 (Homo sapiens, UniProt O00321 1-342).
T4 sequence: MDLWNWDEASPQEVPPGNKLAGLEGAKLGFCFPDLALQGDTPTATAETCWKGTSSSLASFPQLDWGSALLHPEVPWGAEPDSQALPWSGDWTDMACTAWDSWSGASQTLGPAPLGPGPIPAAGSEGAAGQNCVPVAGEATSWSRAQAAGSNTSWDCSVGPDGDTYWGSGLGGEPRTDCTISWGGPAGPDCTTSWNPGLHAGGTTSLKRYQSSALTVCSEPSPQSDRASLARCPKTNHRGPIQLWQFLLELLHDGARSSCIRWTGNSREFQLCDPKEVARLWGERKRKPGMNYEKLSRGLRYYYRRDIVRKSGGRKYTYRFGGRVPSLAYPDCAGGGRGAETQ
The settings on record: protein: recombinant; tags: N-terminal GST; dsDNA, one strand shown. The essentials: as §1

Another experiment has as its target T5, ELF3 (Homo sapiens, UniProt P78545 1-371).
T5 sequence: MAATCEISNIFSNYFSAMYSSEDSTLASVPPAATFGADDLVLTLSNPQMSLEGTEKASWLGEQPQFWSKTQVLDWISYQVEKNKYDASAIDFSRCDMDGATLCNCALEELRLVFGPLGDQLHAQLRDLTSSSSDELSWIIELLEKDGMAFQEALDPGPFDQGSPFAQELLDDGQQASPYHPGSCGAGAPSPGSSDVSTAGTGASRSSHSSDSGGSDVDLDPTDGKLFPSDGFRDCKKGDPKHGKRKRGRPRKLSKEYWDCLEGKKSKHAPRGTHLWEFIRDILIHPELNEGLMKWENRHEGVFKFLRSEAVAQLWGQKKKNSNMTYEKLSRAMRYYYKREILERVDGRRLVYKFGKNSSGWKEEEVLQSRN
As to conditions: protein: recombinant; tags: N-terminal GST; dsDNA, one strand shown. The essentials: as §1

For another experiment, the target named is CRX (Homo sapiens, UniProt O43186 1-299). As to conditions: protein: recombinant; tags: N-terminal GST; dsDNA, one strand shown. The essentials:
as §1

In another experiment the target is ETV1 (Homo sapiens, UniProt P50549 1-477). As to conditions: protein: recombinant; tags: N-terminal GST; dsDNA, one strand shown. The essentials: as §1
ETV1, sequence (P50549 whole entry): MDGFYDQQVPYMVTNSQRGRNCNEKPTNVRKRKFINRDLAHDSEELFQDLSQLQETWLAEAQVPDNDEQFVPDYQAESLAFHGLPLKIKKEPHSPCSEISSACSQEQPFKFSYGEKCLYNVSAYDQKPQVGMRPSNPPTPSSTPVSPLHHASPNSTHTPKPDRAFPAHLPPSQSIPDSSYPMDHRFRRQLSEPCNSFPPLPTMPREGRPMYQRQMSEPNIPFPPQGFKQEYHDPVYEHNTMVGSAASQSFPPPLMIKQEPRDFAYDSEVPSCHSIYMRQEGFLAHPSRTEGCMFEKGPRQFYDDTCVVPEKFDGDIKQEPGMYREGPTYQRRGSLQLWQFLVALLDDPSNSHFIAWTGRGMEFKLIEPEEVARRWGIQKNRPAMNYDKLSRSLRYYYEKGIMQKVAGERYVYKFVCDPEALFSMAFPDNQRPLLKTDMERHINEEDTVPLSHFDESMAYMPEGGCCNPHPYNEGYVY
A further experiment deals with T6, ERF (Homo sapiens, UniProt P50548 1-548).
T6 sequence: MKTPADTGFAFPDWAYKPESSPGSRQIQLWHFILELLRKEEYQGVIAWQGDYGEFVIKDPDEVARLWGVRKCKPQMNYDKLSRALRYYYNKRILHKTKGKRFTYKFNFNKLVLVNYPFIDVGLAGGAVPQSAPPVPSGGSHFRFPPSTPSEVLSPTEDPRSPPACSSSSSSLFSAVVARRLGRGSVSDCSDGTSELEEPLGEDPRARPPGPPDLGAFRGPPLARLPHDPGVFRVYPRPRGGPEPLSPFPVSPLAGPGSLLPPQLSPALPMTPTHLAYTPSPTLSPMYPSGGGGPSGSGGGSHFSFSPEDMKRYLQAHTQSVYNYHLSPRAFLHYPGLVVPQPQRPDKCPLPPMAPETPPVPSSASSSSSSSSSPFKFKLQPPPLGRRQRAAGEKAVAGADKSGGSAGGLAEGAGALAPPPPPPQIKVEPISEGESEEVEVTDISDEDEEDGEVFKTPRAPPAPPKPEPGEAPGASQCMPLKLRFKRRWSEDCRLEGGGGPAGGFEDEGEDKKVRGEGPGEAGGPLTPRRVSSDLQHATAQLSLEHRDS
As to conditions: protein: recombinant; tags: N-terminal GST; dsDNA, one strand shown. The essentials:
as §1

The target of another experiment is T7, ETV3L (Homo sapiens, UniProt Q6ZN32 1-361).
T7 sequence: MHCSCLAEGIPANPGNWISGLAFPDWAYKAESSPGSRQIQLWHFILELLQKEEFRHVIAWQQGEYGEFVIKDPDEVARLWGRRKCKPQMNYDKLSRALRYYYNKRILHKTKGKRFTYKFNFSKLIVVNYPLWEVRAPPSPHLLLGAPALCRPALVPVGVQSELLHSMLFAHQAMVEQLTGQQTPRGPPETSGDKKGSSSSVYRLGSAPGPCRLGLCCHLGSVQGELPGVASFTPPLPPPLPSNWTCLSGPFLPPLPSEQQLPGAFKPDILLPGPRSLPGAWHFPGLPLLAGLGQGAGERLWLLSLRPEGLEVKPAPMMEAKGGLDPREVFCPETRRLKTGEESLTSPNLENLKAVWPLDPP
The settings on record: protein: recombinant; tags: N-terminal GST; dsDNA, one strand shown. The essentials:
as §1

For another experiment, the target named is T8, ETS2 (Homo sapiens, UniProt P15036 1-469).
T8 sequence: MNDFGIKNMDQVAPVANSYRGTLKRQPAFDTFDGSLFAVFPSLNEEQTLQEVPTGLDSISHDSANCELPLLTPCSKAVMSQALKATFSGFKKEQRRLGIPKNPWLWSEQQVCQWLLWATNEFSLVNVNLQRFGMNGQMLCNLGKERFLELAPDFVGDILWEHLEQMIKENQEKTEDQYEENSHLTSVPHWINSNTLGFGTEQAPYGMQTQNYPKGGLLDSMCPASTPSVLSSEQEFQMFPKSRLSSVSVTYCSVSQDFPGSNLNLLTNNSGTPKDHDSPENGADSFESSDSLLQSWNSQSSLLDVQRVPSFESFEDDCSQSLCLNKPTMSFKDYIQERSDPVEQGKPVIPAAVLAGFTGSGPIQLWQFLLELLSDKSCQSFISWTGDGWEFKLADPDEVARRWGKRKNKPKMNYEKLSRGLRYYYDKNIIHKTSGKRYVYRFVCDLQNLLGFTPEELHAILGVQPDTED
As to conditions: protein: recombinant; tags: N-terminal GST; dsDNA, one strand shown. The essentials: as §1

The next experiment has as its target T9, SPDEF (Homo sapiens, UniProt O95238 1-335).
T9 sequence: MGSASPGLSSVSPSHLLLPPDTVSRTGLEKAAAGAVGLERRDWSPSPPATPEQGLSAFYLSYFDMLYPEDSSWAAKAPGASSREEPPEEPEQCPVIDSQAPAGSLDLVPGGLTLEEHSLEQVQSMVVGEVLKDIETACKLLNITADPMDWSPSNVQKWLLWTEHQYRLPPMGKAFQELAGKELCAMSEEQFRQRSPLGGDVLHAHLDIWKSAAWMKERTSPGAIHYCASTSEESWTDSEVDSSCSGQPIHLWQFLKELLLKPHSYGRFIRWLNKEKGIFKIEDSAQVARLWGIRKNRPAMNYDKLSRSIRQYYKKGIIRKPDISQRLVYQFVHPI
As to conditions: protein: recombinant; tags: N-terminal GST; dsDNA, one strand shown. The essentials: as §1

A further experiment concerns the target T10, ETV7 (Homo sapiens, UniProt Q9Y603 1-341).
T10 sequence: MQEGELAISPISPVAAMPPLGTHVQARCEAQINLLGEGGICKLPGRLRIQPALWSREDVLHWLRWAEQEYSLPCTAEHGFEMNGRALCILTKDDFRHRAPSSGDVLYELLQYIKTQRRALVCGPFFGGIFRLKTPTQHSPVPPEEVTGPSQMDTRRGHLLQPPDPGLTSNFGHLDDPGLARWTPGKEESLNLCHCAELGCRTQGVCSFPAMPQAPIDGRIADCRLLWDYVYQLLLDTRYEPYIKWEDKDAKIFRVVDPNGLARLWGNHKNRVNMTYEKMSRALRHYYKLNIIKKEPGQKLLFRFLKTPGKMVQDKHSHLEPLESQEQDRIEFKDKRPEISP
The settings on record: protein: recombinant; tags: N-terminal GST; dsDNA, one strand shown. In outline:
as §1

For the next experiment, the target named is T11, ELF5 (Homo sapiens, UniProt Q9UKW6-2 1-255).
T11 sequence: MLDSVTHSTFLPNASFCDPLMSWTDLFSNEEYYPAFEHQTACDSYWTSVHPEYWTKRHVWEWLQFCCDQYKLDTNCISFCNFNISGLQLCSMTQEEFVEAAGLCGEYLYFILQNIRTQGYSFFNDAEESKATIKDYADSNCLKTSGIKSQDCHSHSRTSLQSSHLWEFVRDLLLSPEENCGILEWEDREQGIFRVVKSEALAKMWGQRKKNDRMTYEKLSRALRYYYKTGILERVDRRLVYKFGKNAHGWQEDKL
The settings on record: protein: recombinant; tags: N-terminal GST; dsDNA, one strand shown. In outline:
as §1

The target in the next experiment is T12, ETV3 (Homo sapiens, UniProt P41162-2 1-143).
T12 sequence: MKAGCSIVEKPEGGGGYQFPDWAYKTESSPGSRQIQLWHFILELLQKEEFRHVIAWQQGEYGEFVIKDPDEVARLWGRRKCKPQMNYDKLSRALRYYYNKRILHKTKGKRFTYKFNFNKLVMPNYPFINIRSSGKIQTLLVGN
The settings on record: protein: recombinant; tags: N-terminal GST; dsDNA, one strand shown. In outline: as §1

A further experiment has as its target ETV6 (Homo sapiens, UniProt P41212 1-452). As to conditions: protein: recombinant; tags: N-terminal GST; dsDNA, one strand shown. The essentials:
as §1

ETV6, sequence (P41212 whole entry): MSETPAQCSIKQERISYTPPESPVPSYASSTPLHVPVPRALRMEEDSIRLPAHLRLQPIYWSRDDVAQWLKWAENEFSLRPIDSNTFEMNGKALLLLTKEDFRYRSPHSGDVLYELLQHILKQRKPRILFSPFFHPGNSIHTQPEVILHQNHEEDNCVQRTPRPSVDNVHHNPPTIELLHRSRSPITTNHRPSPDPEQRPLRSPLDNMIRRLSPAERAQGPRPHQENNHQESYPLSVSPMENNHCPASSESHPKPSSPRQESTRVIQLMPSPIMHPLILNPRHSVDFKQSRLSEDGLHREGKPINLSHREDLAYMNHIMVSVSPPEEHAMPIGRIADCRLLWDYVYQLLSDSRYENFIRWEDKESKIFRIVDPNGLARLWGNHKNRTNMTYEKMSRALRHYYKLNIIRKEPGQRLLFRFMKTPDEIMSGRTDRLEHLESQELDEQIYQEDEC
ELF4, sequence (Q99607 whole entry): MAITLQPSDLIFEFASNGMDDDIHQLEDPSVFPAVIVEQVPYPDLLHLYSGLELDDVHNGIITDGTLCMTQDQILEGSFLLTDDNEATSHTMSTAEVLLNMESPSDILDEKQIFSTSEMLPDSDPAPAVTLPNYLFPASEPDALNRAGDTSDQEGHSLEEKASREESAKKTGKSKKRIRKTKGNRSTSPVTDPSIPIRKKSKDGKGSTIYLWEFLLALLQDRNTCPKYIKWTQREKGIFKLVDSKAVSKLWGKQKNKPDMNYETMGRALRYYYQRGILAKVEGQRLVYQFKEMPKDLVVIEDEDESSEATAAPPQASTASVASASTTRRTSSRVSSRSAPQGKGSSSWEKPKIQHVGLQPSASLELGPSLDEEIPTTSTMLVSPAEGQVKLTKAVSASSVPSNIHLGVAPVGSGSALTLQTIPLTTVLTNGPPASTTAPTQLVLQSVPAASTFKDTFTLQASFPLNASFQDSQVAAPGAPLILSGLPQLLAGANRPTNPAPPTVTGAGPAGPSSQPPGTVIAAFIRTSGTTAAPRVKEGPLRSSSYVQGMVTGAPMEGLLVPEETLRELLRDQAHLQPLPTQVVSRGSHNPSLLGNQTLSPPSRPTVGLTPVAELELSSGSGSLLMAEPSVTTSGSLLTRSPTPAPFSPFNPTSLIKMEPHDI
CRX, sequence (O43186 whole entry): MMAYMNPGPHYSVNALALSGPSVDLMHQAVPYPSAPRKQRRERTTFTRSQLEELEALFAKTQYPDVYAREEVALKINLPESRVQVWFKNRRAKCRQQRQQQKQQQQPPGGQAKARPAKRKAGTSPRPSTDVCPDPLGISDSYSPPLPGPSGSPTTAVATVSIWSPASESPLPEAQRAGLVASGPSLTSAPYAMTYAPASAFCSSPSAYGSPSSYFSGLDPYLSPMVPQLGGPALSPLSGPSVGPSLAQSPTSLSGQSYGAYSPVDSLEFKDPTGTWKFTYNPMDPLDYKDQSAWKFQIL

As to AAACGC, the binding signal in the experiment with FEV is 1.21 fold enrichment (6-mer frequency, TF over GST control); with ETV5 it was 1.28 fold enrichment (6-mer frequency, TF over GST control); in the experiment with HSF1 it was 1.05 fold enrichment (6-mer frequency, TF over GST control); in the experiment with SPIC it was 1.29 fold enrichment (6-mer frequency, TF over GST control); with ELF4, 1.2 fold enrichment (6-mer frequency, TF over GST control); with ELK4 it was 1.27 fold enrichment (6-mer frequency, TF over GST control). For the same sequence, the binding signal with ETV2 is 1.38 fold enrichment (6-mer frequency, TF over GST control); with ELF3 it was 1.21 fold enrichment (6-mer frequency, TF over GST control); with CRX, 1.04 fold enrichment (6-mer frequency, TF over GST control); in the experiment with ETV1, 1.31 fold enrichment (6-mer frequency, TF over GST control); in the experiment with ERF it was 1.24 fold enrichment (6-mer frequency, TF over GST control); with ETV3L, 1.18 fold enrichment (6-mer frequency, TF over GST control). The binding signal in the experiment with ETS2 was 1.22 fold enrichment (6-mer frequency, TF over GST control); in the experiment with SPDEF, 1.24 fold enrichment (6-mer frequency, TF over GST control); in the experiment with ETV7 it was 1.17 fold enrichment (6-mer frequency, TF over GST control); in the experiment with ELF5, 1.33 fold enrichment (6-mer frequency, TF over GST control); in the experiment with ETV3, 1.3 fold enrichment (6-mer frequency, TF over GST control); with ETV6, 1.35 fold enrichment (6-mer frequency, TF over GST control).

Source of the values: article PMC7862700, “An all-to-all approach to the identification of sequence-specific readers for epigenetic DNA modifications on cytosine”.
